Measured values as given in PubChem BioAssay (NCI).
This is part of a sample that, as a whole, favours compounds with a hit. Of some 83,000 tested, about 20% had one in any assay.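 The endpoint reported here, percent growth, reads 100 for growth as untreated, 0 for no net growth and -100 for all cells dead.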 The source made the active and inactive calls. The calls were made as follows: active = growth percent below 10; inactive = the rest.

Legend:
Experiment in all cases: NCI-60 one-dose screen, 48 h (100 = growth as untreated, 0 = no growth, -100 = all killed)
Details in all cases: 10 µM unless noted
RPMI-8226 leukemia = test system: RPMI-8226 leukemia
OVCAR-8 ovarian = test system: OVCAR-8 ovarian
OVCAR-5 ovarian = test system: OVCAR-5 ovarian
OVCAR-4 ovarian = test system: OVCAR-4 ovarian
SK-OV-3 ovarian = test system: SK-OV-3 ovarian
IGROV1 ovarian = test system: IGROV1 ovarian
OVCAR-3 ovarian = test system: OVCAR-3 ovarian
HS 578T breast = test system: HS 578T breast
NCI/ADR-RES ovarian = test system: NCI/ADR-RES ovarian
T-47D breast = test system: T-47D breast
BT-549 breast = test system: BT-549 breast
MDA-MB-435 melanoma = test system: MDA-MB-435 melanoma
SW-620 colon = test system: SW-620 colon
MCF7 breast = test system: MCF7 breast
HCT-116 colon = test system: HCT-116 colon
KM12 colon = test system: KM12 colon
HCC-2998 colon = test system: HCC-2998 colon

Measured: growth

Cn1c(=O)c2c(nc(Cl)n2CCl)n(C)c1=O
inactive: RPMI-8226 leukemia 92.3% | OVCAR-8 ovarian 83% | OVCAR-5 ovarian 103% | OVCAR-4 ovarian 83.2% | SK-OV-3 ovarian 115% | IGROV1 ovarian 53.8% | OVCAR-3 ovarian 116% | HS 578T breast 83.8% | NCI/ADR-RES ovarian 101% | T-47D breast 103% | BT-549 breast 61.8% | MDA-MB-435 melanoma 43.5% | SW-620 colon 45.9% | MCF7 breast 84.4% | HCT-116 colon 95.9% | KM12 colon 116%

O=c1ccn2nc3ccccc3c2[nH]1
inactive: RPMI-8226 leukemia 101% | OVCAR-8 ovarian 114% | OVCAR-5 ovarian 79.2% | OVCAR-4 ovarian 111% | SK-OV-3 ovarian 99.4% | IGROV1 ovarian 110% | OVCAR-3 ovarian 117% | HS 578T breast 134% | NCI/ADR-RES ovarian 60.1% | T-47D breast 95% | BT-549 breast 98.2% | MDA-MB-435 melanoma 118% | SW-620 colon 114% | MCF7 breast 107% | HCT-116 colon 103% | KM12 colon 112%

COc1ccc(C(=NN=C(N)N)c2ccc(OC)cc2)cc1
active: T-47D breast 8.87% | MDA-MB-435 melanoma -35.2% | MCF7 breast 5.47%
inactive: RPMI-8226 leukemia 49.4% | OVCAR-8 ovarian 56.7% | OVCAR-5 ovarian 69.1% | OVCAR-4 ovarian 39.3% | SK-OV-3 ovarian 11% | IGROV1 ovarian 36.3% | OVCAR-3 ovarian 17% | HS 578T breast 65% | NCI/ADR-RES ovarian 83.5% | BT-549 breast 30.6% | SW-620 colon 25.3% | HCT-116 colon 21.5% | KM12 colon 21.2%

CCN1C(=O)N(CC)C2Nn3c(s/c(=C4\C(=O)N(C)c5ccccc54)c3=O)=NC21 (stereo unspecified)
inactive: RPMI-8226 leukemia 48.2% | OVCAR-8 ovarian 38% | OVCAR-5 ovarian 53.8% | OVCAR-4 ovarian 59.6% | SK-OV-3 ovarian 63.4% | IGROV1 ovarian 43.3% | HS 578T breast 38.3% | T-47D breast 27.5% | BT-549 breast 53.9% | SW-620 colon 26.3% | MCF7 breast 13.5% | HCT-116 colon 11.1% | KM12 colon 29.8%
active: OVCAR-3 ovarian 8.52% | NCI/ADR-RES ovarian 6.8% | MDA-MB-435 melanoma -59.6%

COc1cc2nc(Cl)nc(Nc3ccc(S(=O)(=O)Nc4nccs4)cc3)c2cc1OC
inactive: RPMI-8226 leukemia 107% | OVCAR-8 ovarian 97.3% | OVCAR-5 ovarian 111% | OVCAR-4 ovarian 103% | SK-OV-3 ovarian 101% | IGROV1 ovarian 107% | OVCAR-3 ovarian 116% | HS 578T breast 99.5% | NCI/ADR-RES ovarian 104% | T-47D breast 94.3% | BT-549 breast 95.1% | MDA-MB-435 melanoma 106% | SW-620 colon 105% | MCF7 breast 103% | HCT-116 colon 95% | KM12 colon 112%

Cc1ccccc1NC(=O)N/C(N)=N/c1nc(C)c(C)s1
active: RPMI-8226 leukemia 6% | OVCAR-3 ovarian -1.03% | NCI/ADR-RES ovarian 9.02% | MDA-MB-435 melanoma -46.9%
inactive: OVCAR-8 ovarian 30.8% | OVCAR-5 ovarian 41.4% | OVCAR-4 ovarian 49.7% | SK-OV-3 ovarian 45.2% | IGROV1 ovarian 36.2% | HS 578T breast 23.6% | T-47D breast 36.2% | BT-549 breast 66.3% | SW-620 colon 25% | MCF7 breast 21.4% | HCT-116 colon 21.7% | KM12 colon 35%

Cc1ccc2c(c1)Sc1c(ccc3ccccc13)N2
inactive: RPMI-8226 leukemia 50.4% | OVCAR-8 ovarian 72.3% | OVCAR-5 ovarian 109% | OVCAR-4 ovarian 73.5% | SK-OV-3 ovarian 73.1% | IGROV1 ovarian 42.3% | OVCAR-3 ovarian 70.8% | HS 578T breast 66.4% | NCI/ADR-RES ovarian 57.3% | T-47D breast 47.2% | BT-549 breast 81.2% | MDA-MB-435 melanoma 81.6% | SW-620 colon 73.7% | MCF7 breast 56.5% | HCT-116 colon 29.1% | HCC-2998 colon 67.6% | KM12 colon 55.1%

O=C(Nc1ccc(-n2cc(-c3ccncc3)c(-c3ccc(Cl)c(O)c3)n2)cc1)N1CCOCC1
inactive: RPMI-8226 leukemia 106% | OVCAR-8 ovarian 105% | OVCAR-5 ovarian 101% | OVCAR-4 ovarian 104% | SK-OV-3 ovarian 96.4% | IGROV1 ovarian 97.3% | OVCAR-3 ovarian 109% | HS 578T breast 105% | NCI/ADR-RES ovarian 106% | T-47D breast 83.9% | BT-549 breast 100% | MDA-MB-435 melanoma 104% | SW-620 colon 113% | MCF7 breast 101% | HCC-2998 colon 109% | KM12 colon 100%

C=CCNc1nc(NN2C(=O)c3cccc4cccc(c34)C2=O)nc(-n2cnc3ccccc32)n1
inactive: RPMI-8226 leukemia 65.7% | OVCAR-8 ovarian 81.5% | OVCAR-5 ovarian 77.2% | OVCAR-4 ovarian 52.5% | SK-OV-3 ovarian 40.9% | IGROV1 ovarian 46.7% | OVCAR-3 ovarian 84.5% | HS 578T breast 35.9% | NCI/ADR-RES ovarian 72% | T-47D breast 54.8% | BT-549 breast 82.5% | MDA-MB-435 melanoma 97.5% | SW-620 colon 90.6% | MCF7 breast 55.1% | HCC-2998 colon 91.8% | KM12 colon 18.6%

CC/C=C\C/C=C\C[C@H](O)C/C=C1/C(=O)C=C[C@@H]1C/C=C\CCCC(=O)O
inactive: OVCAR-5 ovarian 65.3% | OVCAR-4 ovarian 47.4% | SK-OV-3 ovarian 109% | IGROV1 ovarian 63.1% | HS 578T breast 42.6% | NCI/ADR-RES ovarian 31.3% | T-47D breast 14.2% | MDA-MB-435 melanoma 10.1% | SW-620 colon 21.4% | MCF7 breast 23.6%
active: RPMI-8226 leukemia 3.88% | OVCAR-8 ovarian -4.92% | OVCAR-3 ovarian 7.83% | BT-549 breast -29.3% | HCT-116 colon -61.1% | KM12 colon 6.23%

N=C1CCC(=N)c2c1c(O)c1ccccc1c2O
inactive: RPMI-8226 leukemia 80.2% | OVCAR-8 ovarian 109% | OVCAR-5 ovarian 124% | OVCAR-4 ovarian 95.2% | SK-OV-3 ovarian 84.7% | IGROV1 ovarian 80.1% | OVCAR-3 ovarian 73.1% | HS 578T breast 82.8% | NCI/ADR-RES ovarian 119% | T-47D breast 89.5% | BT-549 breast 97.1% | MDA-MB-435 melanoma 114% | SW-620 colon 101% | MCF7 breast 138% | HCT-116 colon 101% | KM12 colon 96.8%

O=C1CCC2=C3C4CCCCC4C(=O)C4CCCC(OC2C1)C34 (stereo unspecified)
inactive: OVCAR-5 ovarian 108% | OVCAR-4 ovarian 22.1% | SK-OV-3 ovarian 78.4% | HS 578T breast 26.5% | T-47D breast 46.4% | MCF7 breast 12.8%
active: RPMI-8226 leukemia -4.93% | OVCAR-8 ovarian 6.21% | IGROV1 ovarian -2.77% | OVCAR-3 ovarian -28.8% | NCI/ADR-RES ovarian 3.01% | BT-549 breast 7.09% | MDA-MB-435 melanoma -68% | SW-620 colon 4.34% | HCT-116 colon -7.43% | KM12 colon -2.73%

O=C(NCCc1ccc(O)c(O)c1)C12CC3CC(CC(C3)C1)C2
inactive: RPMI-8226 leukemia 22.5% | OVCAR-8 ovarian 95.6% | OVCAR-5 ovarian 66.3% | OVCAR-4 ovarian 87.3% | SK-OV-3 ovarian 86.7% | IGROV1 ovarian 56.1% | OVCAR-3 ovarian 86% | HS 578T breast 83.3% | NCI/ADR-RES ovarian 61.1% | T-47D breast 93.1% | BT-549 breast 92.7% | MDA-MB-435 melanoma 107% | SW-620 colon 91% | MCF7 breast 89.4% | HCC-2998 colon 115% | KM12 colon 117%

C[C@H]1[C@H]2[C@H]3CC[C@@H]4[C@@]5(C)C/C(=C/c6ccco6)C(=O)C(C)(C)[C@@H]5CC[C@@]4(C)[C@]3(C)CC[C@]23CO[C@]1(C)[C@@H](C(=O)/C=C\c1ccco1)C3
inactive: RPMI-8226 leukemia 78% | OVCAR-8 ovarian 98.8% | OVCAR-5 ovarian 113% | OVCAR-4 ovarian 90.7% | SK-OV-3 ovarian 108% | IGROV1 ovarian 101% | OVCAR-3 ovarian 103% | HS 578T breast 94% | NCI/ADR-RES ovarian 108% | T-47D breast 80.3% | BT-549 breast 111% | MDA-MB-435 melanoma 43.4% | SW-620 colon 99.3% | MCF7 breast 88.8% | HCT-116 colon 101% | KM12 colon 99.8%

Cc1c(Cl)cc(-n2c(=O)c3ccccc3c3ccccc3c2=O)cc1Cl
inactive: RPMI-8226 leukemia 91.8% | OVCAR-8 ovarian 105% | OVCAR-5 ovarian 101% | OVCAR-4 ovarian 104% | SK-OV-3 ovarian 98.4% | IGROV1 ovarian 86.7% | OVCAR-3 ovarian 127% | HS 578T breast 99.3% | NCI/ADR-RES ovarian 102% | T-47D breast 93.9% | BT-549 breast 89.8% | MDA-MB-435 melanoma 104% | SW-620 colon 109% | MCF7 breast 98% | HCT-116 colon 101% | HCC-2998 colon 95.5% | KM12 colon 111%

COc1ccc(-c2cc(-c3cc(OC)c(OC)c(OC)c3)c(C#N)c(N3CCOCC3)n2)cc1O
active: RPMI-8226 leukemia -23.8% | NCI/ADR-RES ovarian -51.5%
inactive: OVCAR-8 ovarian 56.3% | OVCAR-5 ovarian 20.5% | OVCAR-4 ovarian 89.6% | SK-OV-3 ovarian 81.2% | IGROV1 ovarian 59.3% | OVCAR-3 ovarian 27.4% | HS 578T breast 41.7% | T-47D breast 78.3% | BT-549 breast 48.3% | MDA-MB-435 melanoma 28.3% | SW-620 colon 23.1% | MCF7 breast 36.2% | HCT-116 colon 49.1% | KM12 colon 17.4%

O=C(CSc1nccc(Nc2ccc(S(=O)(=O)Nc3nccs3)cc2)n1)c1ccc(F)cc1
inactive: RPMI-8226 leukemia 108% | OVCAR-8 ovarian 98.1% | OVCAR-5 ovarian 106% | OVCAR-4 ovarian 99.2% | SK-OV-3 ovarian 97.6% | IGROV1 ovarian 106% | OVCAR-3 ovarian 111% | HS 578T breast 97.9% | NCI/ADR-RES ovarian 101% | T-47D breast 84% | MDA-MB-435 melanoma 104% | SW-620 colon 99.6% | MCF7 breast 96.9% | HCT-116 colon 95.9% | HCC-2998 colon 107% | KM12 colon 106%

CS(=O)(=O)c1ccc(Nc2nc(N[C@H]3CCCC[C@H]3N)nc3cc[nH]c(=O)c23)cc1
active: OVCAR-5 ovarian -6.49% | OVCAR-4 ovarian -3.9% | IGROV1 ovarian 1.3% | OVCAR-3 ovarian -45.2% | T-47D breast -3.45% | MDA-MB-435 melanoma -4.07% | SW-620 colon 6.42% | MCF7 breast 5.47% | HCT-116 colon -2.19% | HCC-2998 colon -13.1% | KM12 colon 0.908%
inactive: RPMI-8226 leukemia 62.9% | OVCAR-8 ovarian 13.6% | SK-OV-3 ovarian 32.8% | HS 578T breast 22.2% | NCI/ADR-RES ovarian 102%

Cc1ccc(-c2cc(-c3ccccc3C)[nH]c(=O)c2C#N)s1
inactive: RPMI-8226 leukemia 97.5% | OVCAR-8 ovarian 95.5% | OVCAR-5 ovarian 93.4% | OVCAR-4 ovarian 85.1% | SK-OV-3 ovarian 111% | IGROV1 ovarian 80.4% | OVCAR-3 ovarian 94.5% | HS 578T breast 82.8% | NCI/ADR-RES ovarian 96.8% | BT-549 breast 79.4% | MDA-MB-435 melanoma 94.9% | SW-620 colon 95.6% | MCF7 breast 89% | HCT-116 colon 91.8% | HCC-2998 colon 111% | KM12 colon 95.3%
